Data published in the supplement of paper PMC9950053.
Counter-ions that a name gives are not always drawn.

These molecules were tested on Danio rerio larvae (5 dpf) (assay: 1-h baseline activity (% time moving, periods 1-6) minus DMSO control (percentage points); higher = more locomotor activity than DMSO larvae). Details: 10 µM; exposure time: 3 h pre-incubation + 3 h imaging.
Procedure: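 Wild-type 5 dpf zebrafish larvae (n=48 per drug, 96-well plates, 28.5 °C) were exposed to Tocris FDA-approved library compounds at 10 µM (0.1% DMSO) for 3 h before and 3 h during imaging. Images were taken every 6 s during visual and acoustic stimuli, and larvae were tracked with Z-LaP Tracker. Each measure is the treated-group mean minus the DMSO control mean (n=844), in percentage points. This mapping covers compounds with 5-character plate codes.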

| SMILES | 1-h baseline activity |
| --- | --- |
| COc1ccc(C(CN(C)C)C2(O)CCCCC2)cc1 (stereo unspecified) [Venlafaxine hydrochloride] | -22.8 |
